The sample as a whole holds a higher share of hits than the screen did.
mHTT CaM bind: mHTT-calmodulin interaction abrogation; P42858; AlphaScreen His-mHTT/GST-CaM binding, luminescence; inhibition, % at 15 µM; hit rate 3.6% among 190,000
Pf apPOL block: Pf-apPOL DNA polymerase inhibition; Recombinant Pf-apPOL, molecular beacon fluorescence, 1.5 h; inhibition, % at 10 µM; hit rate 0.25% among 210,000; AID 1794808
Numbers stand for hits; i = inactive; nt = no result shown. Rule as the data show it: active = inhibition above about 50%; inactive = the rest.

SMILES | mHTT CaM bind | Pf apPOL block
Cc1cc(-c2nnc(NC(=O)c3ccc4ncsc4c3)o2)nn1C | i | i
COc1ccc(-c2nc3cc(C)ccc3o2)cc1N | i | i
N#CC1=C(S)NC(O)(c2ccccc2)C([n+]2ccc3ccccc3c2)C1c1cccc(F)c1 (centres undefined) | 69 | i
CSc1cccc(NC(=O)N2CCC3(CC2)Nc2cc(F)ccc2-n2cccc23)c1 | i | i
Cc1cccc(Cn2nc(-c3nc(C(C)(C)C)no3)ccc2=O)c1 | i | i
O=C(COc1ccccc1F)Nc1nnc(C2CCCCC2)o1 | 62.6 | i
O=C(c1cc2cn(C3CCCC3)cc2s1)N1CCN(C2CCCCC2)CC1 | 73.4 | i
CCOc1ccc2nc(NC(=O)Cc3ccccc3)sc2c1 | i | i
CN(C)CCCN1c2ccccc2Sc2ccc(Cl)cc21 | nt | i
CC(=O)NC(c1ccccc1)c1cc(Cl)c2cccnc2c1O (centres undefined) | 100 | i
CC1CCCCN1S(=O)(=O)c1ccc2[nH]c(=O)cc(C(=O)NCc3ccccc3Cl)c2c1 (centres undefined) | 63 | i
CCc1ccc(Nc2nn3c(=O)c4ccccc4nc3s2)cc1 | i | i
CCCS(=O)(=O)NCCc1csc(-c2ccc(OC)c(OC)c2)n1 | i | i
Cc1ccccc1C1C2=C(CC(C)(C)CC2=O)NC2=C1C(=O)CC(C)(C)C2 | i | i
N#Cc1c(C(F)(F)F)cc(NCCCN2CCOCC2)n2c1nc1ccccc12 | i | i
CC(C)CN(CC(C)C)S(=O)(=O)N1CCC(C(=O)NC(C)c2ccccc2)CC1 (centres undefined) | i | i
CC(C)c1ccc(NC(=O)C2CC2c2ccccc2)cc1 (centres undefined) | i | i
COc1cc(/C=C2\C(=O)ON=C2C)ccc1OCc1ccccc1Cl | i | i
Cc1noc(-c2ccc(NC(=O)c3ccc([N+](=O)[O-])o3)cc2)n1 | i | i
CC(C)c1ccc(-c2ccnc3c(C(=O)NCC4CC4)cnn23)cc1 | i | i
CCSc1nnc(NC(=O)C2COCC(=O)N2Cc2ccccc2)s1 (centres undefined) | i | i
Cc1ccc(-c2c(C(=O)NCCN3CCN(c4ccccc4)CC3)oc(=O)c3ccccc23)cc1 | 54 | i
Cc1ccc(OCC(O)CN2CCN(c3ccc(F)cc3)CC2)cc1C (centres undefined) | i | i
Cc1cc(C)cc(NC(=O)Nc2ccc3c(c2)CCN3S(C)(=O)=O)c1 | i | i
O=C(Nc1ccccc1)C(C1CCCC1)N1CCN(C(=O)c2ccccc2F)CC1 (centres undefined) | i | i
SMILES | mHTT CaM bind | Pf apPOL block
CS(=O)(=O)N1CCCC(C(=O)Nc2c3c(nn2-c2ccccc2)CCC3)C1 (centres undefined) | i | i
CCCN1C(=O)Cc2cc(C(=O)N3CCN(c4cccc(C)c4C)CC3)ccc21 | 55 | i
Cc1nnc(SCC(=O)N(c2ccccc2)c2ccccc2)n1-n1cccc1 | i | i
O=C(Cc1c(F)cccc1Cl)N1CCc2c(nc(-c3ccc(F)cc3)[nH]c2=O)C1 | i | i
CCOc1ccc(S(=O)(=O)N=C2C=CC(=O)C(Br)=C2)cc1 | 73.0 | i
CCOC(=O)c1cnc2nc(C)ccc2c1Nc1ccc(Cl)cc1 | 66 | i
COc1ccccc1NC(=O)N1CCN(C)c2ccccc21 | 60.7 | i
O=C(CN1CC(c2nc(-c3ncccn3)no2)C1)NCC1CCCO1 (centres undefined) | i | i
Nc1ccc(-c2nc3c(Cl)cc(N)cc3[nH]2)cc1 | i | i
CCCC(C(=O)O)N1C(=O)C(=Cc2cn(C)c3ccccc23)SC1=S (centres undefined) | i | i
Cc1ccc(N2CN(CCC(C)C)S(=O)(=O)c3cccnc32)cc1 | i | i
Oc1ccccc1CN1CCCC1 | i | i
NC(N)=NC(N)=Nc1cc(-c2cccs2)[nH]n1 | nt | i
COc1ccc(OC)c(N2CCN(C(=O)c3ccc(F)cc3)C(C)C2=O)c1 (centres undefined) | i | i
O=[N+]([O-])c1c(Cl)cc(O)c2c1C1C=CCC1C(c1ccccc1)N2 (centres undefined) | 75 | i
COc1ccc(OC)c(-c2cc3ccc(OC(=O)C4CC4)cc3oc2=O)c1 | i | i
COc1ccc(/C=C2/SC(N3CCCC3)=NC2=O)cc1OC | i | i
c1cc(CN2CCCC(c3n[nH]c(C4CC4)n3)C2)ccn1 (centres undefined) | i | i
COc1cccc(Nc2nc(-c3cc(C)ccc3C)cs2)c1 | 63 | i
CCc1ccccc1N(CC(=O)Nc1ccc(F)cc1F)S(=O)(=O)c1ccccc1 | 81 | i
O=C(c1ccc(F)c(F)c1)N1CCCC(c2ccnc(-c3cccc(F)c3)n2)C1 (centres undefined) | i | i
Fc1ccccc1C1C2=C(Nc3ncnn31)c1cc(Cl)ccc1OC2c1ccncc1 (centres undefined) | i | i
O=C(C1CCC1)N1CC(c2nc(-c3ccc(F)cc3)no2)C2(CCOCC2)C1 (centres undefined) | i | i
O=C(NCC1COC2(CCCCC2)O1)c1ccc([N+](=O)[O-])cc1Cl (centres undefined) | i | i
COc1ccccc1NC(=O)N1CCN(c2ccccc2OC)CC1 | i | i
SMILES | mHTT CaM bind | Pf apPOL block
Cc1ccc(C(=O)N2CCN(c3nc(CN4CCOCC4)cs3)CC2)cc1C | i | i
NS(=O)(=O)c1ccc2c(c1)C1C=CCC1C(c1ccc(Cl)cc1Cl)N2 (centres undefined) | 79 | i
CS(=O)(=O)Nc1ccc(Cl)cc1Cl | i | nt
O=C1N/C(=C/c2ccc(N3CCCC3)cc2)C(=O)N1Cc1ccc([N+](=O)[O-])cc1 | i | i
COC(=O)c1cnc2nc(C)ccc2c1Nc1ccc(Br)cc1 | 58.0 | i
CC(=O)Nc1ccc(-c2noc(C3CCCN(C(=O)c4ccc(C(C)C)cc4)C3)n2)cc1 (centres undefined) | i | i
Cc1cccc(C2=NN(c3ccccc3)[C@@H](C(=O)N3CCOC3=O)[C@@H]2c2ccccc2)c1 | i | i
CC(C)C1C(=O)N(Cc2cn(CCC3OCCCO3)nn2)CCS(=O)(=O)N1Cc1ccc(-c2ccc(F)cc2)cc1 (centres undefined) | 70 | i
CCOc1ccc(NC(=O)N2CCC3(CC2)Nc2cc(F)ccc2-n2cccc23)cc1 | 65.5 | i
COc1cccc(C2=NC(C(C)C)NC(c3cc(Br)ccc3O)C2)c1 (centres undefined) | 81 | i
O=[N+]([O-])C(/C=C(\Cl)[N+](=O)[O-])=C1N(c2ccccc2)CCN1c1ccccc1 | i | i
Cc1ccc(S(=O)(=O)N2CCCC(C)(C(=O)NCc3ccccc3)C2)cc1C (centres undefined) | i | i
CCOc1ccccc1NC(=O)c1ccc(F)c(S(=O)(=O)N2CCc3ccccc32)c1 | i | i
Cc1oc(C2CCN(C(=O)c3ccc(Cl)cc3)CC2)nc1C(=O)N(C)C | i | i
CCCn1cc2c3c(cccc31)CN(C(=O)Nc1cccc(OC)c1)CC2 | i | i
Cc1ccc(-c2ccc(CN3C(C(C)C)C(=O)N(Cc4cn(CCC5OCCO5)nn4)CCS3(=O)=O)cc2)c(C)c1 (centres undefined) | 73.6 | i
CCCc1cc(C2CCCN2C(=O)c2cccc(C(F)(F)F)c2)no1 (centres undefined) | i | i
COCCN1C(=O)CCC2(CNC(=O)c3cccnc3)CCCC12 (centres undefined) | i | i
Cc1ccc(C2=NNC(c3ccc(F)cc3)S2)cc1 (centres undefined) | 62 | nt
O=C(Cc1ccc(F)cc1)N1CCCC1c1nc(-c2cccc(Cl)c2)no1 (centres undefined) | i | i
Cc1ccccc1Oc1cc(N2CCN(C(=O)C3CC3)C(C)C2)ncn1 (centres undefined) | i | i
CC(=O)NC1=NN(C(C)=O)C(C)(c2ccc(-c3ccccc3)cc2)S1 (centres undefined) | 51 | i
CCOC(=O)C1CCC(CNC(=O)N2CCCn3nc(-c4cccnc4)cc3C2)CC1 (centres undefined) | i | i
Cc1ccc(-c2nc3s/c(=C\c4cccs4)c(=O)n3n2)cc1 | i | i
COc1cc(/C=C2\C(=O)ON=C2C)cc(Cl)c1OCc1ccccc1F | 60.0 | i
O=C(CSc1nnc(-c2ccco2)c(-c2ccco2)n1)Nc1cnc2ccccc2c1 | 93 | i
CCCCCSc1nnc2c(n1)OC(c1cccnc1)Nc1ccccc1-2 (centres undefined) | i | i

Screening data as filed in PubChem.
